Hits are enriched below; roughly 1.4% of the tested compounds scored in any of these assays.
E coli Lon inh: inhibitors of E. coli Lon protease, primary screen, biochemical, fluorescence polarization. purified E. coli Lon protease. inhibition, % at 7.94 µM. P0A9M0. 360,000 tested, 0.42% active. AID 602123, 2011; in the data active = inhibition above about 13%, passing the limit was not always enough;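 note: 0% = enzyme with probe and DMSO and 100% = no enzyme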
GLD-1 RNA inh: GLD-1/TGE RNA complex disruptors, primary screen, biochemical, fluorescence polarization; Female germline-specific tumor suppressor gld-1 (Caenorhabditis elegans), Q17339; purified GLD-1 + fluorescein TGE RNA; inhibition, % at 5.96 µM; 320,000 tested, 0.44% active; AID 2280, 2010;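 active = percent inhibition above a per-plate cutoff, the plate mean of test compounds plus 3 SD, cut at about 30% in these data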;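 note: 0% = DMSO wells with GLD-1 and probe and 100% = wells lacking GLD-1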
MCL1-BIM inh: inhibitors of MCL1 binding to BIM-BH3, primary screen, biochemical, fluorescence polarization | GST-MCL1 / FITC-Bim-BH3 fluorescence polarization | 320,000 tested, 0.68% active | inhibition, % at 10.9 µM | Induced myeloid leukemia cell differentiation protein Mcl-1 (Homo sapiens), Q07820;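 active = inhibition above the mean inhibition of all tested compounds plus 3 SD, set per campaign, cut at about 40% in these data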;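 note: 0% = DMSO wells and 100% = unlabeled Bim-BH3 peptide control; higher means more loss of mP so more displacement of Bim peptide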
MEX-5 binding: MEX-5 zinc finger RNA-binding disruptors – biochemical, C. elegans, fluorescence polarization, MLPCN library, primary screen. Zinc finger protein mex-5 (Caenorhabditis elegans), Q9XUB2. MEX-5/FITC-TCR2 RNA binding; stronger effect = lower value. activity score (negative = inhibition of binding), % at 10 µM. 300,000 tested, 0.38% active;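 active = inhibition past about -25% in most replicates, and total fluorescence under double the plate's negative control median, limit read from the data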;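 note: 0% = DMSO and -100% = 5 µM competing unlabeled TCR2 RNA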
Target sequence (Q9XUB2 whole entry, looked up): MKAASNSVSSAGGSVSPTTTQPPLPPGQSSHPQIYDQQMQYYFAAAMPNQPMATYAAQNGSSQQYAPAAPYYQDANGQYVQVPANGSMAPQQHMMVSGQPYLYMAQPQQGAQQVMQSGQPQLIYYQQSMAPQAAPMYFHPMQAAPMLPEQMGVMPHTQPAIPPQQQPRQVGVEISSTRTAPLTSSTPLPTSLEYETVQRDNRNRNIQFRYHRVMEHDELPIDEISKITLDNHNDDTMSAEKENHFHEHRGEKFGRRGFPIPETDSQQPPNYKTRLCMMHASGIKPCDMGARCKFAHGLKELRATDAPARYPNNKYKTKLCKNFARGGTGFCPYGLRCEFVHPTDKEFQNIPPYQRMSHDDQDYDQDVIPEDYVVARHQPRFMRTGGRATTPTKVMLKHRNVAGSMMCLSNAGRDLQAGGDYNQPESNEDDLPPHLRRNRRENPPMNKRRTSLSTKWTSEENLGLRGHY
BCLXL inh: inhibitors of human Bcl-xL, primary screen, biochemical, fluorescence polarization, HTS | Bcl-2-like protein 1 (Homo sapiens), Q07817 | GST-Bcl-xL / FITC-Bim BH3 peptide fluorescence polarization | inhibition, % at 10.9 µM | 320,000 tested, 0.7% active | AID 2129, 2009;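 active = inhibition above the mean of all tested compounds plus 3 SD, cutoff set per campaign, cut at about 30% in these data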;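 note: 0% = DMSO wells and 100% = unlabeled Bim-BH3 peptide competitor; inhibitors lower millipolarization by displacing the labeled peptide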
GLD-1 TGE cf: GLD-1/TGE RNA binding inhibitors, retest, confirmation, biochemical, fluorescence polarization, triplicate; GLD-1/FL-TGE RNA fluorescence polarization; 550 tested, 10% active; inhibition, % at 5.96 µM; shares compounds with GLD-1 RNA inh; AID 2459, 2010;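 active = average inhibition across triplicates above the hit cutoff set in the primary screen, cut at about 32% in these data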;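 note: 0% = GLD-1 with RNA probe and DMSO and 100% = wells lacking GLD-1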
* = called active by the depositor; x = not tested or not shown.

SMILES | E coli Lon inh | GLD-1 RNA inh | MCL1-BIM inh | MEX-5 binding | BCLXL inh | GLD-1 TGE cf
O=C(Nc1ccc2nc(-c3ccco3)c(-c3ccco3)nc2c1)N1CCCCCC1 | x | 41* | 118* | -11 | 105* | 27
O=C(CSc1ccc(-c2ccco2)nn1)NCc1ccccc1Cl | 2 | 34* | 41* | -4 | 42* | -7
CC(C)Oc1cc(F)ccc1-c1cc(C(=O)Nc2cccc(C(F)(F)F)c2)[nH]n1 | -4 | x | x | x | x | x
Oc1oc(-c2ccccc2)nc1/C=N/c1nccs1 | -9 | 2 | 2 | -9 | 8 | x
CC1CC(C)CN(C(=S)Nc2ccc(SC(F)F)cc2)C1 (stereo unspecified) | 10 | 43* | 0 | 0 | 3 | 4
Cc1cccc(N2CCN(C(=O)C3COc4ccccc4O3)CC2)c1C (stereo unspecified) | 7 | 100* | 0 | 0 | 0 | 0
Cc1ccc(OCCNC(=O)c2ccc3ccccc3n2)cc1 | 0 | 12 | 5 | 0 | 7 | x
CC1(C(=O)NCc2ccccc2Br)CCN1C(=O)Cc1ccc(-c2ccccc2)cc1 (stereo unspecified) | 6 | x | x | x | x | x
CCc1nc2c(OCc3ccc(C#N)cc3)cccn2c1N(C)C(=O)c1ccc(C)cc1 | -10 | x | x | x | x | x
COc1ccc(CN(C)C(=O)c2cccc(S(=O)(=O)N3CCCc4ccccc43)c2)c(OC)c1OC | -12 | x | x | x | x | x
CC1C2(C)OCC(C#N)(C(=N)O2)C1(C#N)C#N (stereo unspecified) | x | 36* | 37 | -12 | 32* | 7
CCOC(=O)c1c(C)nc2sc3c(=O)n(-c4ccc(C(C)=O)cc4)cnc3c2c1-c1ccc(OC)cc1 | -3 | 43* | 28 | 2 | 31* | 0
CCOC(=O)C1=CCN(S(=O)(=O)c2ccccc2Br)C1c1ccc(C)cc1 (stereo unspecified) | -2 | x | x | x | x | x
CC(C)N1C(=O)C2ON(c3ccccc3)C(c3cccs3)C2C1=O (stereo unspecified) | 2 | 38* | 10 | 1 | 7 | -5
O=C(COC(=O)c1cc(=O)[nH]c2ccccc12)NC(=O)c1ccccc1 | -3 | 2 | -8 | -4 | -3 | x
CCN(CC)Cc1c(O)ccc2c1O/C(=C\C=C\c1ccccc1)C2=O | -77 | 12 | 19 | -7 | 27 | x
O=C(NCCOc1ccc(Cl)cc1)c1ccc2ccccc2n1 | -2 | 54* | 2 | x | 4 | -4
O=C(OCCN1CCCCC1)c1c[nH]c2ccccc12 | 0 | 32* | 3 | x | 10 | -4
CCOC(=O)C1=C(Cc2ccc(Cl)cc2)C(=O)c2ccccc2C1=O | 9 | 33* | 37 | 2 | 25 | 5
CC(CCC(C)C(C)(C)C)[C@@H]1CC[C@H]2C3C[C@H](OS(O)(=S)=S)[C@H]4C[C@H](OS(O)(=S)=S)[C@@H](OS(O)(=S)=S)C[C@]4(C)[C@H]3CC[C@]12C (stereo partly specified) (tested in a mixture with another compound) | 36* | 85* | x | x | x | 72*
CCOc1cc(CNCc2cccs2)cc(Br)c1OCC | 6 | 37* | -6 | 3 | -1 | 6
COC(=O)c1ccc(NC(=O)CSc2ccccc2)cc1 | 3 | 37* | 32 | -1 | 38* | -6
Cc1ccc(/C=c2\sc3nc(-c4ccccc4Br)nn3c2=O)o1 | -20 | -3 | 32 | -5 | 16 | x
COc1ccc(CNC(=O)Nc2cccc(Cl)c2)cc1 | -7 | x | x | x | x | x
O=C(NCCc1ccc(Cl)cc1)C1CCN(C(=O)c2sccc2-n2cccc2)CC1 | 4 | 2 | 8 | -1 | 9 | x
N#CC1=C(N)C2=CCCC[C@H]2[C@H](c2ccccc2)C1(C#N)C#N | 4 | 40* | 42* | -17 | 35* | -3
COc1ccc(C(=O)NCCS(=O)(=O)NCc2ccccc2)cc1 | 10 | 2 | 2 | 1 | 2 | x
C=CCn1c(CCNC(=O)c2cccs2)nnc1SCC(=O)c1ccc(Cl)cc1 | -1 | 86* | -1 | 0 | -2 | 8
